Hit rate of the full screen: of about 310,000 compounds, about 14,000 (4.5%) showed an effect of 50% or more. The effect is printed as a negative number. Shown is part of a subset that was picked to be rich in strong results.
biological target: human ether-à-go-go-related gene (hERG) potassium channel (human, UniProt Q12809); experiment: primary screen, population patch clamp on CHO cells stably expressing hERG; higher = less effect of the substance
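Also: peak tail current of the secondary pulse compared with the same well before compound.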

human ether-à-go-go-related gene (hERG) potassium channel, sequence (Q12809 whole entry, looked up): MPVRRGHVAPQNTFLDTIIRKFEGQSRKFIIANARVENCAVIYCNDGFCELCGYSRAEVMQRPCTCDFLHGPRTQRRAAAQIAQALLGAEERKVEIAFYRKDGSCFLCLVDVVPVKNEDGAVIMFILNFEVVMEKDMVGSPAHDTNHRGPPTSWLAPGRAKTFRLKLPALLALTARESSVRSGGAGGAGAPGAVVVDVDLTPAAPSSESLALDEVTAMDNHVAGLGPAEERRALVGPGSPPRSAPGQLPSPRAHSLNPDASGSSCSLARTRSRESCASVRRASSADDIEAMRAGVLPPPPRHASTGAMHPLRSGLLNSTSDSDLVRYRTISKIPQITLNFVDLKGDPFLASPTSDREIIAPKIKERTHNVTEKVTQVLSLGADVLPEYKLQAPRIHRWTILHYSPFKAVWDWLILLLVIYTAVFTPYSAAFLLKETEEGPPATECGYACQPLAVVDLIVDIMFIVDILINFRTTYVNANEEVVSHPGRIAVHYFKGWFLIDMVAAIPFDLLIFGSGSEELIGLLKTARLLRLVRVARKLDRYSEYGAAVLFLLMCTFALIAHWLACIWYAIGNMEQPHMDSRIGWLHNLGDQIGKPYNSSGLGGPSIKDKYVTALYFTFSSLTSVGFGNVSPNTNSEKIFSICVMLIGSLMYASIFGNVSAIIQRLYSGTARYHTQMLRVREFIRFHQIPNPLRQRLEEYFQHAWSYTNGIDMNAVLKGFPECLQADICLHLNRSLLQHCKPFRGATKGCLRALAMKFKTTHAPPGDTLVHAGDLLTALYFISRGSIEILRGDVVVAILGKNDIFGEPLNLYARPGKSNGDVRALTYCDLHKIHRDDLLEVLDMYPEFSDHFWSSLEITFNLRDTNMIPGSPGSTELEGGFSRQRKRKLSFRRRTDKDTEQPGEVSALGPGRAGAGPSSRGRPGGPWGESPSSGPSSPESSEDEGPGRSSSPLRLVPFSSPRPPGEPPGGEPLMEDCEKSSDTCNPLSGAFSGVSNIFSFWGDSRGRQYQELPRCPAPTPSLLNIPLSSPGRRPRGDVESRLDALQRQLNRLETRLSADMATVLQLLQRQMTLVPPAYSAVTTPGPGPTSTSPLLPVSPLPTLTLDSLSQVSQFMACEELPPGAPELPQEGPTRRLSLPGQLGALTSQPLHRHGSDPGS

SMILES	hERG current change (%, negative = inhibition) at 10uM [%]
COc1ccc(N2CCN(C(=O)COc3ccc4c(C)cc(=O)oc4c3C)CC2)cc1	20.6
COc1ccc2cc(CN(Cc3cccnc3)Cc3nnnn3Cc3ccccc3)c(=O)[nH]c2c1	-74.4
O=C1CSC(c2cccs2)N1c1ccccc1 (stereo not drawn)	15
COc1ccc(C(C)=O)cc1COC(=O)c1ccc(N)c([N+](=O)[O-])c1	35.1
CCOCCCNCc1cccc(OCc2ccc(F)cc2)c1	-50.1
COc1ccc(NC(=O)Cn2nnc(C(=O)NCc3ccc4c(c3)OCO4)c2N)cc1	18.4
Cc1nonc1CC(=O)N1CCCC(C(=O)c2cccc(C(F)(F)F)c2)C1 (stereo not drawn)	-56.2
CCCN(CCC)CCCOC(=O)c1ccc(Cl)cc1Cl.Cl	-70.1
COCCN1CCN(C(=O)c2ccc3oc(CCc4ccccc4)nc3c2)CC1	-30.1
CC(C)(C)NC(=O)CSC(=Nc1cccc(F)c1)NC#N	8.94
O=C(c1ccc(F)cc1)N1CCN(c2ncccn2)CC1	-1.2
O=C(c1cc2ncccn2n1)N1CCc2c([nH]c3ccccc23)C1c1ccccc1F (stereo not drawn)	-5.11
O=C(CN1C(=O)c2cccc3cccc1c23)N1CCN(c2ccc(F)cc2)CC1	9.69
NC(=O)c1ccc(NC(=O)CN2CCN(Cc3ccccc3)CC2)cc1	-0.874
O=C(O)c1ccc(Nc2cccc(F)c2)c([N+](=O)[O-])c1	17.7
O=C(Nc1nc2ccccc2s1)c1ccc(N2CCCCC2)c([N+](=O)[O-])c1	6.67
CN(C)S(=O)(=O)c1cccc(COC(=O)c2cc([N+](=O)[O-])ccc2N2CCOCC2)c1	-52.7
CCc1cc(C(=O)c2ccc(OC)cc2)c(N)s1	-12.7
OC(COCC(F)(F)C(F)(F)C(F)(F)C(F)F)Cn1c2ccc(Cl)cc2c2cc(Cl)ccc21 (stereo not drawn)	-9.49
COc1ccc(C2c3c(ccc4ccccc34)Oc3ncn4nc(Cc5ccccc5)nc4c32)cc1OC (stereo not drawn)	-7.49
C=CCN1C(=O)C(Cc2ccc(OC)cc2)S/C1=N\N=C\c1cccs1 (stereo not drawn)	13.1
COc1cc(N2C(=O)c3ccccc3C2=O)c(Cl)cc1C(=O)OCC(=O)N1CCOCC1	-9.43
O=C(O)CCc1nc2ccccc2c(=O)[nH]1	38.7

SMILES	hERG current change (%, negative = inhibition) at 10uM [%]
N#Cc1nc(COc2ccccc2Cl)oc1NCc1ccc(F)cc1	0.159
Cc1ccc(C(=O)N2CCCC(C(=O)c3ccc(Oc4ccccc4)cc3)C2)cn1 (stereo not drawn)	-41
COc1cc(OC)cc(C(=O)N[C@H](C(=O)Nc2cccc(S(=O)(=O)N3CCCC3)c2)C(C)C)c1	2.47
CCOC(=O)c1cccc(NC(=O)/C=C/c2cccc([N+](=O)[O-])c2)c1	-15.4
CC(C)CCNC(=O)C1CCCN(S(=O)(=O)c2ccc(F)cc2)C1 (stereo not drawn)	6.85
COc1ccc(O)c(C(=O)/C=C/c2cc3ccccc3o2)c1	7.22
COc1ccc(CCC(=O)NCCS(=O)(=O)N2CCN(c3ccc(F)cc3)CC2)cc1	-58.8
Cc1cccc(C)c1OCC(O)Cn1c2ccccc2c2ccccc21 (stereo not drawn)	6.83
CC(C)OCCCNC(=O)COc1ccc2oc3c(c2c1)CCCC3	-4.97
O=C(O)COCC(=O)NCc1csc2ccccc12	2.75
O=C(CSc1ccc2nnc(-c3ccccn3)n2n1)NCc1ccc2c(c1)OCO2	-74.4
CCc1cc(=O)oc2cc(C)cc(OCC(=O)NCC3CCC(C(=O)O)CC3)c12 (stereo not drawn)	4.34
N#C/C(=C/c1ccncc1)c1nc2ccccc2s1	2.23
N#Cc1c(N)n(-c2cccc(C(=O)O)c2)c2nc3ccccc3nc12	14.6
O=C(O)c1ccc(N/N=C/c2ccc(OC(=O)c3cccc(Cl)c3)cc2)cc1	-9.22
COc1ccc(-n2c(COc3ccccc3)nnc2SCc2ccc(C#N)cc2)cc1	-39.4
Cc1cc(-c2nn(-c3ccccc3F)cc2CN2CCCC(O)C2)c(C)s1 (stereo not drawn)	-9.16
O=C(c1cccs1)N1CCC(N2CCN(c3ccccc3)CC2)CC1	-51.2
CCc1ccc2c(c1)cc(C)c1nnc(SCC(=O)Nc3cc(OC)c(OC)cc3C(=O)O)n12	5.98
Cc1ccc([N+](=O)[O-])cc1NC(=O)CSc1nnc(C)n1CC1CCCO1 (stereo not drawn)	-14.6
O=C(Nc1cccc(S(=O)(=O)N2CCCCC2)c1)Nc1ccc(Cl)cc1Cl	7.77
COC(=O)c1cccc(NC(=O)Cn2nnc3ccccc32)c1	0.234
